# Tau fibril ThT: tau fibrillization inhibition (ThT binding) | P10636 | recombinant tau K18 P301L, heparin-induced fibrillization, ThT fluorescence | Potency, µM (highest dose often 57.4 µM), for the others: at the highest dose activity, negative = inhibition, usual class: inhibitors | 270,000 compounds, 2.1% hits | AID 1460; also: potency is read from the fitted curve at half-maximal effect; nearly all actives have a fitted effect of over 55% in size
# Target sequence (P10636 561-689 P618L limits assumed): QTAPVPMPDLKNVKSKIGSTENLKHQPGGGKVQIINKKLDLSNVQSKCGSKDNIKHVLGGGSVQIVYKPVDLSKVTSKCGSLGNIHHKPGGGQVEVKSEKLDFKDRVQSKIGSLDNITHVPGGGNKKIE
#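 Recombinant human tau K18 fragment […] carrying P301L, 15 uM unlabeled plus 0.24 uM Alexa 594-labeled, was fibrillized with 20 uM heparin in 100 mM sodium acetate pH 7 for 6 hr at 37 C; 30 uM ThT fluorescence read after 1 hr.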
# FBPA coupling cs: inhibits coupling enzyme system, counter-screen for aldolase hits | coupling enzyme system counterscreen, AmpLite Red fluorescence | activity change, negative = inhibition, % at 58.2 µM, hits read low | 290,000 compounds, 0.67% hits; in the data active = activity change below about -30%
#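 Activity here indicates interference with the coupling reaction, not aldolase inhibition. Compounds at 57.5 uM final met coupling enzymes for 10 min at RT; substrate and AmpLite Red detection followed, with a 525/598 nm fluorescence read after 20 min.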
# Tau fibril FP: blocks human tau fibril formation measured by polarization; P10636; K18 P301L tau heparin fibrillization, Alexa594 FP, 6 h; Potency, µM (titrated, usually from 57.7 µM), inactives show at the top dose activity, negative = inhibition, hits mostly inhibitors; 280,000 compounds, 0.39% hits; AID 1468; also: potency is read from the fitted curve at half-maximal effect; nearly all actives have a fitted effect of over 55% in size
#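 Steps: dispense K18 P301L tau (15 uM plus 0.24 uM Alexa 594 tracer, final) in pH 7 sodium acetate; add compound; add heparin (20 uM final); incubate 6 hr, 37 C; add ThT (30 uM final); after 1 hr ambient, read FP.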
# Sfp inh: blocks B. subtilis Sfp PPTase activity. Biochemical Sfp PPTase activity, qHTS. Potency, µM, for the others: largest response in the series, negative = inhibition, usual class: inhibitors. 310,000 compounds, 3.5% hits;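 also: the enzyme is Sfp with the accession as filed and its product quenches rhodamine fluorescence; potency is read from the fitted curve at half-maximal effect; 0% = enzyme reaction without inhibitor and -100% = no enzyme wells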
#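 After 15 min at room temperature with compound, 15 nM Sfp received 5 uM rhodamine-CoA plus 12.5 uM BHQ-2-ybbR (50 mM Hepes pH 7.6, 10 mM MgCl2). Rate came from the fluorescence difference over 30 min, ex 525/em 598 nm.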
# Tau fluor cs: counter-screen for tau fibril formation inhibitors; tau K18 P301L (four-repeat tau fragment) Alexa594 fluorescence, heparin fibrillization; Potency, µM (titrated, usually from 57.7 µM), for the others: at the top dose activity change, negative = decrease; 280,000 compounds, 0.93% hits; AID 1463; also: potency is read from the fitted curve at half-maximal effect; nearly all actives have a fitted effect of over 55% in size
#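 Human K18 P301L tau (15 uM unlabeled plus 0.24 uM Alexa 594-labeled, final) in 100 mM sodium acetate pH 7 was mixed with compound and 20 uM heparin and incubated 6 hr at 37 C.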
# G9a inh: blocks human histone lysine methyltransferase G9a; Q96KQ7; G9a H3K9 monomethylation, AlphaScreen, 2 h; Potency, µM (titrated, usually from 102 µM), inactives show top-dose activity, negative = inhibition, usual class: inhibitors; 350,000 compounds, 8.8% hits; AID 504332; also: potency is read from the fitted curve at half-maximal effect; nearly all actives have a fitted effect of over 75% in size
# Target sequence (Q96KQ7 913-1193 limits assumed): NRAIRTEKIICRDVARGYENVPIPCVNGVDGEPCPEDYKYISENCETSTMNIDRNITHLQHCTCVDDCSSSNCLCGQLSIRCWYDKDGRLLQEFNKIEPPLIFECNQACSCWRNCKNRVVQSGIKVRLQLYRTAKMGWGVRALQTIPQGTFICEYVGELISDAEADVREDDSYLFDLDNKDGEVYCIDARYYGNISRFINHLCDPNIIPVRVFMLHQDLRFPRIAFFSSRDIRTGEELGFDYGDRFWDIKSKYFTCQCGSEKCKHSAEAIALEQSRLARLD
#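 Using a bead-based AlphaScreen, monomethylated H3K9 product from 2 h room-temperature reactions (G9a 20 nM, peptide 500 nM, SAM 20 uM) was detected with 0.5 ug/mL rabbit anti-H3K9me1 antibody.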
# The depositor's hits bear a star; u = inconclusive; x = no result shown; ! = not confirmed by another sample; [ ] = remark or other dose. An excerpt weighted towards active compounds, which were near 11% of everything screened. Unless noted, calls follow the shape of the dose curve; as a rule, active = well fitted curve in the direction sought with a large enough effect; inconclusive = small, poorly fitted or top-dose-only effect, or another doubt; inactive = no such curve, though single readings can be large; an effect the other way counts as inactive or inconclusive. Unless noted, % is scaled to controls: 0 for no effect and ±100 for the full control effect.
SMILES,Tau fibril ThT,FBPA coupling cs,Tau fibril FP,Sfp inh,Tau fluor cs,G9a inh
COc1ccccc1/C=C/c1ccc2cccc(O)c2n1,x,-11,x,0%,x,8%
CC(C)(C)OC(=O)N1CCN(C(=O)c2[nH]cnc2C(=O)NCC(=O)OCc2ccccc2)CC1,x,3,x,19%,x,71µM*
CCOc1ccc(Cc2c(C)[nH]c3ccc(C(=O)O)cc3c2=S)cc1,x,0,x,56µM*,x,13µM*
Cc1nn(-c2ccccc2)c(N2CCCC2)c1/C=N/Nc1ccc(S(=O)(=O)Nc2ccccc2)cc1[N+](=O)[O-],6%,3,7%,3%,3%,u
CCOC(=O)c1c(C)[nH]c(C(=O)OCC(=O)N(CC(C)C)c2c(N)n(Cc3ccccc3)c(=O)[nH]c2=O)c1C,x,x,x,x,x,16µM*
COc1cccc(N2CCN(C(=O)CCc3c(C)nc4c(c3C)c(=O)n(C)c(=O)n4C)CC2)c1,u,x,4%,x,-14%,-42%[59 µM]
O=C(NNc1c2ccccc2nc2ccccc12)c1ccccc1Cl,x,0,x,7%,x,26%
Cc1ccc2oc(C(=O)Nc3sc4c(c3C(=O)NCc3ccccc3)CCCC4)cc(=O)c2c1,u,x,-6%,x,-13%,-10%[59 µM]
CCOC(=O)N1CCC(=NNC(=O)COc2cccc(C)c2)CC1,-18%,2,0%,10%,-4%,56%[59 µM]
OCCN1CCN(CC/C=C2/c3ccccc3Sc3ccc(C(F)(F)F)cc32)CC1,u,-8,-1%,u,-10%,11µM*!
CCOC(=O)c1ccc(NC(=O)Nc2ccc3c4c(cccc24)C(=O)N3CC)cc1,u,-1,-13%,3%,3.2µM*[quencher],34%[12.7 µM]
COc1cccc(CNC(=O)CN2C(=O)CSc3c2c(C)nn3-c2ccccc2)c1,-6%,x,0%,x,-8%,15%[59 µM]
CC(C)OC(=O)Cn1cc(C#N)c2ccccc21,-2%,-1,-5%,10%,-9%,-26%
CCN(CC#CCC(O)(c1ccccc1)C1CCCC1)C(C)C (centres undefined),6%,x,-3%,-13%,-2%,9%
Cc1ccc2nc(-c3ccc(N)cc3)sc2c1,5.6µM*,-1,8%,2%,u,x
CCN1CCN(CC(=O)Nc2ccc(Cl)c(S(=O)(=O)N(C)C)c2)CC1,2%,-4,5%,40µM*,0%,4µM*
Cc1cc(O)c(/C=N/OCc2ccc(Cl)cc2Cl)c(=O)o1,-7%,14,-2%,-2%,-2%,20µM*
CCN(CC)CCOc1c(Br)ccc2c1sc1nc3n(c(=O)c12)CCC3,-12%,1,-4%,0%,-6%,50µM*
COC(=O)c1c(NC(=O)CSc2ncn[nH]2)sc(C)c1C,x,x,x,x,x,4µM*
COc1cccc(C(=O)NCC(c2ccc3c(c2)OCO3)N2CCN(C)CC2)c1 (centres undefined),11%,x,-7%,x,1%,-4%[59 µM]
COCC1=C2c3ccccc3[C@H](C[N+](=O)[O-])C(C(=O)OC)(C(=O)OC)C[C@@H]2n2c(=O)n(-c3ccccc3)c(=O)n2C1,-12%,0,u,1%,-27%,x
CCOc1ccc(CCNC(=O)CCNS(=O)(=O)c2ccc3c(c2)CCN3C(C)=O)cc1OCC,x,1,x,13%,x,10%
CN(C)CCN1CCc2ccccc21,u,-43*,-10%,-9%,-13%,u
O=c1c2c(nc3n1CCCCC3)sc1c(O)c(Br)ccc12,u,-9,9%,-22%,-14%,1.8µM*
CCCCC1NC(C(=O)O)CS1 (centres undefined),-1%,-1,3%,u,3%,5µM*
SMILES,Tau fibril ThT,FBPA coupling cs,Tau fibril FP,Sfp inh,Tau fluor cs,G9a inh
Cc1ccc(N2CCN(c3ccc(C)cc3)C2c2ccncc2)cc1,u,0,0%,45µM*,-20%,35µM*
Cc1ccc(C(=O)NCCSc2c[nH]c3ccccc23)cc1C,u,x,6%,x,16µM*[quencher],u
COc1cc(Cl)c(C)cc1NC(=O)CCc1c(C)nc2c3cccnc3nn2c1C,u,x,-6%,x,-13%,8%[59 µM]
CCCCCCNC(=O)N[C@@H](C(=O)NCCC[C@H]1CN2C(=NC[C@@H]2Cc2ccccc2)N1CCc1cccc(OC)c1)C(C)C,u,3,1%,3.5µM*,2%,u
Cc1ccc(SCCCCN2CCNCC2)cc1,-12%,-3,-7%,50µM*,-8%,8.9µM*
CCN(CC)c1ccc(/C=N/N2CCN(Cc3ccccc3)CC2)c(O)c1,u,0,11%,-4%,u,u
CC(=O)Nc1ccc(S(=O)(=O)Nc2cccc(-c3cn4c(n3)SCC4)c2)cc1,-10%,0,1%,1%,-28%,u
Cc1cnc(C(=O)OCC(=O)c2ccc(Br)s2)cn1,x,x,x,x,x,-10%
CN(C)S(=O)(=O)c1ccc(C(=O)Oc2cc(=O)[nH]c3ccccc23)cc1,-11%,2,-6%,7%,-2%,71µM*
CCOc1ccc2nc(N3CCCC(C(=O)Nc4ccc(Br)c(C)c4)C3)sc2c1 (centres undefined),u,x,13%,x,u,-4%[59 µM]
Cc1ccccc1NC(=O)c1c(C)[nH]c(=S)c(C#N)c1-c1ccco1,-18%,1,-3%,56µM*,-3%,1.3µM*
Cc1c(N=Cc2ccc(Br)s2)cccc1[N+](=O)[O-],-8%,-3,-3%,-1%,-3%,-11%[59 µM]
O=C(O)c1cc(-c2ccc(/C=c3\sc4nc5ccc(Br)cc5n4c3=O)o2)ccc1Cl,x,3,x,56µM*,x,0.79µM*
O=C1CCC(C(=O)N2CCN(c3ccccc3)CC2)CN1CC1CCCCC1 (centres undefined),x,x,x,11%,x,7%
CCOC(=O)c1cc(C)nc(SC)c1C#N,0%,4,-8%,79µM*,-8%,50µM*
O=C(CSc1nc2sccc2c(=O)[nH]1)N1CCN(c2ccccc2)CC1,x,2,x,-6%,x,45µM*
O=C(O)c1ccccc1C(=O)Nc1cccc([N+](=O)[O-])c1,2%,4,3%,14%,3%,-6%
CCC(C)C(NC(=O)OC(C)(C)C)C(=O)NC1COC2CC(n3cc(C)c(=O)[nH]c3=O)OC12 (centres undefined),x,1,x,11%,x,x
COc1ccc(C(=S)N2CCCC2)cc1Br,x,2,x,2%,x,5%
Fc1ccc(CN2CCSCC2)cc1F,x,1,x,-17%,x,32µM*
COc1ccc(C(CNc2ccc(C(F)(F)F)cn2)N(C)C)cc1OC (centres undefined),x,0,x,8%,x,-1%
Cc1ccccc1C(=O)N(C)c1ccccc1C(=O)NCc1ccccc1,x,-2,x,4%,x,x
